The results in this text go back to paper PMC9911399, “Two distinct binding modes provide the RNA-binding protein RbFox with extraordinary sequence specificity”.

Positions count from the first letter of the chain named. Whole data set: some 16,000 sequences, median “ka relative to ugcaugu” near 0.0091, cut for the highest 2% near 0.032. The list comes from a sample in which the highest values are over-represented; it also holds similar and randomly drawn sequences.

To fix the notation:
B1: GUGCGUA (DNA:RNA)
RNA: GGGAGACCGGAAUUCAGAUUGUCCGUGCGUAUUAAAUCCCGUCGUAGCCACCA
DNA 1: CAATCTGAATTCCGGTCTCCC
DNA 2: TGGTGGCTACGACGGGATT
B2: CGUGGAA (DNA:RNA)
RNA: B1 RNA with G25C, U26G, G27U, C28G, U30A
DNA 1: CAATCTGAATTCCGGTCTCCC
DNA 2: TGGTGGCTACGACGGGATT
B3: CCCGACG (DNA:RNA)
RNA: GGGAGACCGGAAUUCAGAUUGUCCCCCGACGUUAAAUCCCGUCGUAGCCACCA
DNA 1: CAATCTGAATTCCGGTCTCCC
DNA 2: TGGTGGCTACGACGGGATT
B4: CGAGUCG (DNA:RNA)
RNA: B3 RNA with C26G, C27A, A29U
DNA 1: CAATCTGAATTCCGGTCTCCC
DNA 2: TGGTGGCTACGACGGGATT
B5: UCGCCGA (DNA:RNA)
RNA: B1 RNA with G25U, U26C, G29C, U30G
DNA 1: CAATCTGAATTCCGGTCTCCC
DNA 2: TGGTGGCTACGACGGGATT
B6: AAGUACG (DNA:RNA)
RNA: B3 RNA with C25A, C26A, C27G, G28U
DNA 1: CAATCTGAATTCCGGTCTCCC
DNA 2: TGGTGGCTACGACGGGATT
B7: GGGCAUA (DNA:RNA)
RNA: B1 RNA with U26G, G29A
DNA 1: CAATCTGAATTCCGGTCTCCC
DNA 2: TGGTGGCTACGACGGGATT
B8: GGGCAUG (DNA:RNA)
RNA: B1 RNA with U26G, G29A, A31G
DNA 1: CAATCTGAATTCCGGTCTCCC
DNA 2: TGGTGGCTACGACGGGATT
B9: CGGGCAU (DNA:RNA)
RNA: B3 RNA with C26G, C27G, A29C, C30A, G31U
DNA 1: CAATCTGAATTCCGGTCTCCC
DNA 2: TGGTGGCTACGACGGGATT
B10: GGGCAUC (DNA:RNA)
RNA: B1 RNA with U26G, G29A, A31C
DNA 1: CAATCTGAATTCCGGTCTCCC
DNA 2: TGGTGGCTACGACGGGATT
B11: GGGCAUU (DNA:RNA)
RNA: B1 RNA with U26G, G29A, A31U
DNA 1: CAATCTGAATTCCGGTCTCCC
DNA 2: TGGTGGCTACGACGGGATT
B12: GGGGCAU (DNA:RNA)
RNA: B1 RNA with U26G, C28G, G29C, U30A, A31U
DNA 1: CAATCTGAATTCCGGTCTCCC
DNA 2: TGGTGGCTACGACGGGATT
B13: CGCCCAU (DNA:RNA)
RNA: B3 RNA with C26G, G28C, A29C, C30A, G31U
DNA 1: CAATCTGAATTCCGGTCTCCC
DNA 2: TGGTGGCTACGACGGGATT
B14: AGCCGAC (DNA:RNA)
RNA: B1 RNA with G25A, U26G, G27C, U30A, A31C
DNA 1: CAATCTGAATTCCGGTCTCCC
DNA 2: TGGTGGCTACGACGGGATT
B15: UCGCCUU (DNA:RNA)
RNA: B1 RNA with G25U, U26C, G29C, A31U
DNA 1: CAATCTGAATTCCGGTCTCCC
DNA 2: TGGTGGCTACGACGGGATT
B16: GGAAGAA (DNA:RNA)
RNA: B1 RNA with U26G, G27A, C28A, U30A
DNA 1: CAATCTGAATTCCGGTCTCCC
DNA 2: TGGTGGCTACGACGGGATT
B17: GGGAAGA (DNA:RNA)
RNA: B1 RNA with U26G, C28A, G29A, U30G
DNA 1: CAATCTGAATTCCGGTCTCCC
DNA 2: TGGTGGCTACGACGGGATT
B18: GGGAGAA (DNA:RNA)
RNA: B1 RNA with U26G, C28A, U30A
DNA 1: CAATCTGAATTCCGGTCTCCC
DNA 2: TGGTGGCTACGACGGGATT
B19: CGGAAGA (DNA:RNA)
RNA: B3 RNA with C26G, C27G, G28A, C30G, G31A
DNA 1: CAATCTGAATTCCGGTCTCCC
DNA 2: TGGTGGCTACGACGGGATT
B20: GUCAGAA (DNA:RNA)
RNA: B1 RNA with G27C, C28A, U30A
DNA 1: CAATCTGAATTCCGGTCTCCC
DNA 2: TGGTGGCTACGACGGGATT
B21: GGAGAAA (DNA:RNA)
RNA: B3 RNA with C25G, C26G, C27A, C30A, G31A
DNA 1: CAATCTGAATTCCGGTCTCCC
DNA 2: TGGTGGCTACGACGGGATT

The assay has as its target T1, RBFOX1 RRM (Homo sapiens, UniProt Q9NWB1 109-208).
T1 sequence: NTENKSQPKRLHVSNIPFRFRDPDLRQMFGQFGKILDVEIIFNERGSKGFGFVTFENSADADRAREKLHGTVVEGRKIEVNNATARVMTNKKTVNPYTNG
Nature of the assay: EMSA; HiTS-Eq, 1 nM pool, 10 min; buffer printed only for the single-RNA assays: 10 mM Tris pH 7.5, 150 mM NaCl, 3.4 mM EDTA, 0.001% NP-40, 30 C. To be noted: tags: His6 N-terminal (pET28a); label: 5' 32P. The method in brief: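 Purified RbFox RRM, wild type or mutant, was incubated for 10 min in 50 µL with 1 nM of a 5′-radiolabelled RNA pool carrying 7 randomized nucleotides, whose flanks were annealed to DNA oligonucleotides, over a series of increasing protein concentrations. Unbound RNA was resolved on 8% native PAGE, cut out, reverse-transcribed, barcoded by PCR and sequenced on an Illumina HiSeq 2500. Relative association constants were derived from changes in read counts for each RNA species versus the control reaction and normalised to the cognate motif.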
(In general: A gel shift assay detects complexes by their altered migration in electrophoresis.)
Take B1: the binding signal was 0.0121 KA relative to UGCAUGU.

For B2, the binding signal is 0.0142 KA relative to UGCAUGU.

As for B3, the binding signal was 0.0192 KA relative to UGCAUGU.

Regarding B4, the binding signal is 0.0112 KA relative to UGCAUGU.

Turning to B5, the binding signal was 0.0122 KA relative to UGCAUGU.

Consider B6, for which the binding signal is 0.0114 KA relative to UGCAUGU.

On to B7, for which the binding signal is 0.0114 KA relative to UGCAUGU.

In the case of B8, the binding signal was 0.519 KA relative to UGCAUGU.

Regarding B9, the binding signal was 0.0317 KA relative to UGCAUGU.

Take B10: the binding signal is 0.0179 KA relative to UGCAUGU.

On to B11, for which the binding signal was 0.0157 KA relative to UGCAUGU.

For the molecule B12, the binding signal is 0.0283 KA relative to UGCAUGU.

As to B13, the binding signal was 0.00281 KA relative to UGCAUGU.

As for B14, the binding signal is 0.00754 KA relative to UGCAUGU.

On to B15, for which the binding signal is 0.0126 KA relative to UGCAUGU.

As for B16, the binding signal was 0.0149 KA relative to UGCAUGU.

Take B17: the binding signal is 0.0349 KA relative to UGCAUGU.

As to B18, the binding signal is 0.0327 KA relative to UGCAUGU.

As to B19, the binding signal is 0.0191 KA relative to UGCAUGU.

Turning to B20, the binding signal is 0.0136 KA relative to UGCAUGU.

With B21, the binding signal was 0.0138 KA relative to UGCAUGU.
